Experimental data from ChEMBL document CHEMBL4513216, “Probing the Open Global Health Chemical Diversity Library for Multistage-Active Starting Points for Next-Generation Antimalarials” (ACS Infect Dis, 2020).
Hit rate of the full screen: of about 65,000 compounds, about 2,100 (3.2%) showed an effect of 50% or more. The median lay at about -52%. This excerpt belongs to a sample that is enriched for strong results.

tested on: Plasmodium falciparum; experiment: Screen against P. falciparum Asexual Blood Stage (ABS), at 5uM; format: functional, Dd2; conditions: tested at 5 uM

Row | SMILES | INHIBITION
1 | CC(C)c1nn(C)c(N(C)C)c1CNCc1ccccc1CN(C)C | 59.5%
2 | CCN(CC)Cc1cn2c(n1)CN(C1CCOC1)CC2 (centres undefined) | -107%
3 | CS(=O)(=O)N1CC(c2nc(N)ncc2-c2ccc(F)cc2)C1 | -47.4%
4 | CN(C)C[C@H]1OC[C@@H]2CCN(S(=O)(=O)c3ccccc3)C[C@@H]21 | -3.11%
5 | CCN1CCOC(CNCc2ccccc2OCc2ccccn2)C1 (centres undefined) | 7.77%
6 | O=S(=O)(Cc1ccccc1F)NCCCN1CCCCC1 | 19.9%
7 | Cn1ccnc1C(NCc1csc(Br)c1)c1ccccc1 (centres undefined) | 28.4%
8 | COC(=O)N1CCC2(CC1)CC(c1ccccc1)CN(C)C2 (centres undefined) | -17.2%
9 | CC(=O)N(Cc1ncc(C(C)C)o1)C1CCN(CC2CCC2)C1 (centres undefined) | -113%
10 | Cc1cnn(CC2CCN(CC(O)Cn3cccn3)CC2)c1 (centres undefined) | -78.8%
11 | CC(C)Nc1ncnc2c1CCN(C(=O)CCc1ccccc1)CC2 | -74.7%
12 | Cc1cc(C)c(N(CC(O)CNCc2ccco2)S(C)(=O)=O)c(C)c1 (centres undefined) | 60.7%
13 | CO[C@H]1CN(Cc2c(C)ccc3ncccc23)CC[C@H]1N | 67.2%
14 | CCC1CN(C(=O)NCc2cccnc2-n2cccn2)CCO1 (centres undefined) | -88.4%
15 | O=C(NCc1ccco1)[C@H]1CC[C@@H]2[C@@H](CCN2Cc2cccnc2)O1 | -34.5%
16 | CC(C)c1nc(C2CCCN2Cc2ccncc2Cl)no1 (centres undefined) | -53.3%
17 | CCCN(C(=O)c1cnccn1)c1nc2c(s1)CCc1c-2cnn1C | -28.8%
18 | CN1CC2(CCCN(c3nc(N)nc4c3CCCC4)C2)OC1=O (centres undefined) | -29.7%
19 | CCOc1ccc(CNCCCn2ccnc2)cc1OC | -13.1%
20 | Cc1cnn(CCNCCCOc2ccc3c(c2)OCO3)c1 | 50.6%
21 | O=C(NCc1cccnc1-n1cncn1)c1ccncc1 | -55.2%
22 | CCN(C(=O)CN1CCCC1c1ccc(OC)cc1)c1ccccc1 (centres undefined) | 18.8%
23 | NCc1ccccc1Sc1ccc(O)cc1 | 56.7%
24 | CC(C)Oc1ccc(C(=O)N2CCCCC2Cn2cccn2)cn1 (centres undefined) | 64.8%
25 | Cc1cccc(C(C(=O)N(C)Cc2ccco2)N(C)C)c1 (centres undefined) | 66.7%
26 | Cc1cnc(CCN(C)C(=O)c2cccc(C)c2O)s1 | -152%

Row | SMILES | INHIBITION
27 | CN1CC[C@]2(CN(CC3CCOC3)C[C@H]2c2ccccc2)C1=O (some centres undefined) | -65.9%
28 | Cc1cnn(CCNCc2csc(-c3ccccc3)n2)c1 | 66.6%
29 | CCCS(=O)(=O)N1C[C@@H]2CN(Cc3cnn(C)c3)CCO[C@@H]2C1 | -67.3%
30 | O=C(c1cc[nH]n1)N1CCc2onc(COc3cccnc3)c2C1 | -33.4%
31 | Nc1ncc(-c2ccc(C(F)(F)F)cc2)c(C2CCCNC2)n1 (centres undefined) | 70.9%
32 | CCCn1ccnc1CN1CCc2[nH]cnc2C1Cc1ccccc1 (centres undefined) | 66.5%
33 | CCC[C@@H]1CN(C(=O)c2cc3ccccc3cc2O)C[C@H]1N(C)C | 52.8%
34 | CCc1cccc(N2CCC(NC(=O)c3ccncc3)CC2)c1 | -62.9%
35 | CS(=O)(=O)NC[C@H]1Cn2c(-c3ccccc3)cnc2CO1 | -21%
36 | CC(C)N[C@@H]1CC[C@@H]1NC(=O)c1ccccc1OC(F)(F)C(F)F | 54.4%
37 | COc1cc(C)sc1C(=O)NCCC(=O)N(C)c1ccccc1 | 33.9%
38 | COCC1CN(Cc2ccccn2)Cc2nn(C)cc21 (centres undefined) | -9.17%
39 | CN(C(=O)CN1CCOC(Cn2cccn2)C1)c1nccs1 (centres undefined) | -24.5%
40 | COCCCNC(=O)c1cc(C(C)C)nc(N2CCCC2)n1 | -93.7%
41 | O=C1CCCCN1Cc1cccc(OC(F)F)c1 | -103%
42 | COCCOCC(=O)Nc1ccnn1-c1ccc(Cl)cc1 | -100%
43 | Cc1n[nH]cc1CNCc1ccnc(OCC(F)(F)F)c1 | -64.7%
44 | OC1CCN(CCCNc2ncccn2)CC1 | -61.1%
45 | COc1ccc(-c2cn(CCn3c(C)cc(C)nc3=O)nn2)cn1 | -102%
46 | CCc1c(C)nc2ccccc2c1N1CCC(NC(C)=O)CC1 | 24.4%
47 | c1cc(CN(CCCn2ccnc2)Cc2ccoc2)ccn1 | -27%
48 | CCc1n[nH]c(C(=O)N2CCN(c3ccc4ccccc4c3)CC2)c1C | -8.02%
49 | O=C([C@H]1CCCN1)N1CC2(CCNCC2)c2cc(Cl)ccc21 | 60.3%
50 | COCCOCC(=O)N1C[C@@H]2CC[C@H](Oc3ccccc3Cl)[C@@H]2C1 | -103%
51 | CCn1cc(CN2CCN(Cc3cccc(OC)c3)C(=O)C2)cc1C#N | 47.9%
52 | N#CCCn1nc(C(F)(F)F)c2c1CCC2 | -74.2%

Row | SMILES | INHIBITION
53 | CCCc1nc(N2CCCN(c3ccncc3)CC2)c2cnn(C)c2n1 | 65%
54 | COc1ccc(CCN(C)CCS(=O)(=O)c2ccc(Cl)cc2)cc1OC | -7.75%
55 | O=C(O)[C@@H]1CN(C(=O)c2ccc3[nH]nnc3c2)C[C@H]1c1ccccc1 | -123%
56 | CS(=O)(=O)N1Cc2ccccc2CC2(CCN(Cc3ccccc3)C2)C1 (centres undefined) | 9.04%
57 | Cc1ccc(C(CNCC2CC2)N2CCOCC2)s1 (centres undefined) | 26.8%
58 | Cc1nc(N2CCC3(CCOC3)C2)c2cc[nH]c2n1 (centres undefined) | -21.2%
59 | CCn1ncnc1CN1CCc2[nH]cnc2C1Cc1ccccc1 (centres undefined) | -61.6%
60 | CCCS(=O)(=O)NCc1nc(C)cc(N2CCCC2)n1 | -76.8%
61 | CN(Cc1ccc(-n2cccn2)cc1)c1nc(N)nc2c1CCNCC2 | 58.4%
62 | CC1=N[C@@]2(CC[C@@H]3CN(Cc4ccccc4)C[C@@H]32)C(=O)N1CC1CC1 | 17.7%
63 | O=C(NCc1cn2c(n1)CN(CC1CCOCC1)CC2)C1CCC1 | -14.2%
64 | Fc1ccc(N2CCCN(c3ccc(Cn4ccnc4)cn3)CC2)cc1 | 60.2%
65 | OC1(CNCc2ccc(F)c(C(F)(F)F)c2)CCOC1 (centres undefined) | -1.68%
66 | Cn1nc(N2CCCC(C(=O)Nc3nc4ccccc4[nH]3)C2)ccc1=O (centres undefined) | -105%
67 | COc1ccc(NC(=O)Cn2nc(C)c(C)cc2=O)cc1 | 25.5%
68 | CS(=O)(=O)c1ccc(CN2CCCCC2c2cccc(F)c2)cc1 (centres undefined) | -36.8%
69 | CC(C)c1nn(C)c(N(C)C)c1CNCc1cccc2cccnc12 | 67.5%
70 | CSCC(=O)N(C)Cc1noc(-c2ccccc2)n1 | -229%
71 | Cc1ccc(OCc2occc2C(=O)O)cc1 | -66.2%
72 | COCCn1c(-c2cccc(OC)c2)cnc1NC(=O)NCCC(C)C | -63.4%
73 | O=C1CN(c2ccc(CNC(=O)Nc3nnc(C4CC4)s3)cc2)CCN1 | -5.48%
74 | c1ccc(-c2nc3c(c(NCCn4cccc4)n2)CCNCC3)nc1 | -0.552%
75 | CN(C(=O)COc1ccc(F)cc1)[C@@H]1CC[C@@H](n2ccnc2)[C@@H]1O | -72.8%
76 | O=c1[nH]ccc2cc(-c3cc(O)cc(CCC4CCCCN4)c3)ccc12 (centres undefined) | -57.5%
77 | CO[C@H]1CN(C)S(=O)(=O)[C@@]12CCN(Cc1ccccc1)C2 | -53.8%
78 | Cc1ccc(S(=O)(=O)N2CCC(O)(CN(C)C)C2)cc1 (centres undefined) | 52%

Row | SMILES | INHIBITION
79 | NC(=O)C1CN(Cc2c(O)ccc3oc4c(c23)CCCC4)CCO1 (centres undefined) | -23.1%
80 | COc1ccc(C[C@@H]2CC[C@H](CN(C)C3CCN(C)CC3)O2)cc1 | 50.9%
81 | COc1ccccc1N1CC(NC(=O)c2cc(C(C)C)nn2C)CC1=O (centres undefined) | -102%
82 | Cc1cc(N2CCN(C(=O)c3cc(Cl)c[nH]3)CC2)nc(C)n1 | -19.7%
83 | COc1cccc(F)c1CN1CCC(c2nc(C)cc(C)n2)C1 (centres undefined) | 23.3%
84 | CN(C)C[C@@H]1CN(Cc2ccccc2C#N)C[C@@H]1CO | -47.7%
85 | O=C(CCc1ccccc1)NCC1CCN(Cc2cccs2)CC1 | -7.73%
86 | COc1ccc(CNCCc2ccn(-c3ccccc3)n2)cc1O | 67.1%
87 | Cc1cccc(CN2C(=O)CC[C@@H]3[C@H]2CCN3Cc2ccc(F)cc2)n1 | -111%
88 | COC(=O)c1ccccc1C(=O)N(CCN(C)C)Cc1sccc1C | 18.3%
89 | CN1C(=O)CC(c2ccccc2)C12CCN(CC1CCOCC1)CC2 (centres undefined) | 36.1%
90 | COc1cccc(OCCNCc2ccccc2)c1 | 34.7%
91 | O=C(Cc1ccc2c(c1)OCC2)Nc1nc[nH]n1 | -116%
92 | CN(Cc1ccccc1)CC(O)Cn1cnc2ccccc2c1=O (centres undefined) | -2.56%
93 | CN([C@@H]1CC[C@@H](N2CCOCC2)[C@@H]1O)S(=O)(=O)c1ccccc1 | -97.1%
94 | NC(=O)C1(c2cnccn2)CCCN1Cc1ccncc1 (centres undefined) | -58.5%
95 | Cc1cccc(CN2CCc3c(COCC(=O)N(C)C)nn(C)c3C2)n1 | -107%
96 | COc1ccc2c(c1)sc(=NC(=O)CSCC(=O)Nc1nccs1)n2C | -52.2%
97 | O=C1NC(c2ccccc2)=N[C@@]12CC[C@@H]1CN(Cc3ccncc3)C[C@@H]12 | 15.3%
98 | Cc1ccc(CN2CCC3(CCCN(C(=O)N(C)C)C3)C2)cc1 (centres undefined) | -59.2%
99 | COCCCNC(=O)Cc1nc(-c2ccncc2)n[nH]1 | -95.8%
100 | CCN(CC)C(=O)c1ccn(COc2cccc(Cl)c2Cl)n1 | -133%
101 | CNC(=O)C1=NOC2(CCN(Cc3nccs3)C2)C1 (centres undefined) | -90.7%
102 | COc1cccc(-c2n[nH]cc2CNCC2CCS(=O)(=O)C2)c1 (centres undefined) | -48.5%
103 | CCNC(=O)NC(=O)C(C)N(C)CCOc1ccccc1C (centres undefined) | -80.5%
104 | CCOc1c(CNCCCn2ccnc2)cc(Cl)cc1OC | 66.5%
